Results filed as inconclusive are left out. Calls of active or inactive are those of the source. Unless noted, calls come from the whole dose curve; as a rule, active = well fitted curve in the direction sought with a large enough effect; inconclusive = small, poorly fitted or top-dose-only effect, or another doubt; inactive = no such curve, though single readings can be large; an effect the other way counts as inactive or inconclusive.

Assay [1] is described as follows: qHTS to identify inhibitors of the type 1 interferon - major histocompatibility complex class I in skeletal muscle: primary screen against the NCATS Mechanism Interrogation Plate v5.0 (MIPE) Libary (AID 1347411). Note: nearly all actives have a fitted effect of over 65% in size. Note: potency is the fitted concentration of half-maximal effect. In short, it runs like this:
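Seed engineered human myoblasts (HLA-B HiBit) in medium without dexamethasone containing 4 ng/ml IFN-beta; after 1 hr add compound titrations (top 46 uM final). Incubate 24 hrs at 37 C, lyse 10 min with HiBiT reagent, read luminescence.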
(In general: In qHTS, concentration-response curves come from the screen itself.)

For assay [2], the target named is Calcium and integrin-binding protein 1 (Homo sapiens) (UniProt Q99828). Description: Primary qHTS for Identification of Calcium Integrin Binding Protein 1 (CIB1) Competitor (AID 1508620).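 Note: GST tagged CIB1 binding a fluorescein labelled alphaIIb integrin peptide tracer; top concentration of the series differs between compounds.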 In short, it runs like this: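 Fluorescence polarization competition: CIB1-GST (1 uM final) preincubated with compound 15 min at room temperature, then FITC-labeled alphaIIb peptide (100 nM final) added for another 15 min. Polarization read at Ex 480/Em 540.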
Calcium and integrin-binding protein 1 (Homo sapiens), sequence (Q99828 whole entry, looked up): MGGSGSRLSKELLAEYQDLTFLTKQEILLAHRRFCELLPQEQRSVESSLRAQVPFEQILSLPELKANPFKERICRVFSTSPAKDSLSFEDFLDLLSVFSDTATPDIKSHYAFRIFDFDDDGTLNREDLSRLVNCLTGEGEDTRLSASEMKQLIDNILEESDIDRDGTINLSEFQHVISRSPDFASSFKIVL

Assay [3] is described as follows: qHTS to identify inhibitors of the type 1 interferon - major histocompatibility complex class I in skeletal muscle: primary screen against the NCATS Pharmaceutical Collection (AID 1347407).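 Note: luminescence of HiBiT knocked into endogenous HLA-B as interferon-induced MHC class I level.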 In short, it runs like this: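 HLA-B HiBiT myoblasts, dexamethasone-free growth medium + 4 ng/ml IFN-b; compounds pinned 1 h after seeding, […] from 46 uM; 24 h, 37 C, 5% CO2; lytic HiBiT detection, 10 min RT, luminescence.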

The target of assay [4] is Protein phosphatase 1D (Homo sapiens) (UniProt O15297). The assay can be described thus: RapidFire Mass Spectrometry qHTS Assay for Modulators of WT P53-Induced Phosphatase 1 (WIP1) (AID 1347424).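 Note: amount of dephosphorylated VEPPL-S-QETFS peptide product formed by WIP1.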 Note: potency is the fitted concentration of half-maximal effect. The essentials: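 Mass-spectrometric measurement of dephosphorylated peptide after a 5 min room-temperature reaction of 10 nM WIP1 with 2 uM phosphopeptide, following 1 h compound preincubation in 30 mM MgCl2 buffer.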
Protein phosphatase 1D (Homo sapiens), sequence (O15297 whole entry, looked up): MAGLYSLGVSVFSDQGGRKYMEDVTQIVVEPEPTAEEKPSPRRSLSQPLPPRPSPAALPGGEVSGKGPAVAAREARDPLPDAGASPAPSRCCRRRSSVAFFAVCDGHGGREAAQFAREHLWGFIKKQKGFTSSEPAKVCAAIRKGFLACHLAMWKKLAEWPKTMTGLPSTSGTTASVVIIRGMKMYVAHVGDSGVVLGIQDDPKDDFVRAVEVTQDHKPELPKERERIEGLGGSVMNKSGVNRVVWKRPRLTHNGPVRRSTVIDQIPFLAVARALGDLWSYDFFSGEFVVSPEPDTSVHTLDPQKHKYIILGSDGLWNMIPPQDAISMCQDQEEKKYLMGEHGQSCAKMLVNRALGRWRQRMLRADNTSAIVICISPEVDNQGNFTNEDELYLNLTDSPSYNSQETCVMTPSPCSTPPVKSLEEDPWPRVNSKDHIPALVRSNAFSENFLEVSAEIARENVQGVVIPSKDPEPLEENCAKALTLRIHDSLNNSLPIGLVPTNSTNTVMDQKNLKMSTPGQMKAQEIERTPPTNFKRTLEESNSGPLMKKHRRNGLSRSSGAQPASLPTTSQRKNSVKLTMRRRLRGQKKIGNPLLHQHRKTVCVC

Assay [5] can be described thus: Primary qHTS for inhibitors of La Crosse Virus (LACV) - induced cell death in SH-SY5Y cells (AID 1508616).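 Note: top concentration of the series differs between compounds; higher means more rescue of cells from virus-induced death.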 In short, it runs like this:
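SH-SY5Y, 6000 cells/well; cpd via pin tool in DMSO; LACV 0.01 MOI; 6 d 37C 5% CO2; ATPLite, 5 min RT; luminescence normalized to ±virus DMSO controls.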

A short description of assay [6]: qHTS for inhibitors of adenylyl cyclases using a fission yeast platform: a pilot screen against the NCATS LOPAC library (AID 1347410). The essentials:
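Read-out: fbp1-GFP fluorescence by laser scanning cytometry (488 nm laser), a gain of signal when AC/cAMP-PKA signalling is inhibited. Strain CHP2027 expressing AC9, GNAS and PDE4D2; compounds at up to 57 µM; 18 h, 30C.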

The nature of assay [7]: Validation qHTS assay for inhibitors of Activation Induced Cytidine Deaminase (AID): UDG Counterscreen signal (AID 1347427). The essentials:
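Fluorescence at 560 nm excitation, 665 nm emission reports UDG signal after 250 mM NaOH (2x) addition and 30 min. Enzymes (AID 1 uM, UDG 2 U/mL, at 4/3x) preincubated 10 min with compound, then 4 h with 4x 250 nM DJC20/DJC23 substrate at room temperature.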

In assay [8] the target is Single-stranded DNA cytosine deaminase (Homo sapiens) (UniProt Q9GZX7). Description: Validation qHTS assay for inhibitors of Activation Induced Cytidine Deaminase (AID): AID signal (AID 1347429). In short, it runs like this:
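Steps: dispense AID with UDG; pin-transfer compound up to 114 uM final; add DJC20/DJC23 substrate and hold 4 hr at room temperature; add NaOH, hold 30 min; read FRET signal (540/590 nm).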

The target of assay [9] is Calcium and integrin-binding protein 1 (Homo sapiens) (UniProt Q99828). The assay can be described thus: Validation qHTS for Identification of Calcium Integrin Binding protein 1 (CIB1) Competitor (AID 1508618). In short, it runs like this: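 CIB1-GST (1 uM final) incubated 15 min at room temperature with compounds (up to 114 uM), then FITC-labelled alphaIIb peptide (100 nM) added. FP read (Ex 480/Em 540) after 15 min, pH 7.4 buffer containing 5 mM CaCl2.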

Assay [10] has as its target Protein phosphatase 1D (Homo sapiens) (UniProt O15297). The assay can be described thus: Rhodamine-PBP qHTS Assay for Modulators of WT P53-Induced Phosphatase 1 (WIP1) (AID 1347425). The essentials:
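The read-out is the change in Rhodamine-PBP fluorescence (f1 - f0, ex 525/em 598 nm) as Pi is released, read each minute for 11 min. Final reaction: 5 nM WIP1, 10 uM phosphopeptide VEPPL-pS-QETFS, 10 uM Rh-PBP, 50 mM Tris-HCl pH 7.5, 30 mM MgCl2. Compound was preincubated with enzyme for 1 hour at room temperature.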

Assay [11] can be described thus: Counterscreen qHTS for small molecule stabilizers of the endoplasmic reticulum resident proteome: GLuc-NoTag assay (AID 1508627). Note: series mostly up to about 76 µM. In short, it runs like this:
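Secreted GLuc lacking the SERCaMP modification is measured in SH-SY5Y cells exposed to compound for 19 h and then to thapsigargin (100 nM, 4 h) to deplete ER calcium; hits retested at 11 concentrations, up to 76.6 uM.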
A general note: A counterscreen serves to expose hits that act by an unwanted route or on another target.

Assay [12] is described as follows: Confirmatory qHTS for VERO E6 Cytotoxicity Assay: Counterscreen for SARS-CoV-2 CPE Assay (AID 1508605; calls by dose curve; note: series mostly up to about 20 µM; nearly all actives have a fitted effect of over 60% in size).
Assay [13] is described as follows: Confirmatory qHTS for activators (rescue) of SARS-CoV-2 Cytopathic Effect (CPE) (AID 1508606; calls by dose curve; note: potency is the fitted concentration of half-maximal effect; nearly all actives have a fitted effect of over 70% in size).
Assay [14] in a line: Confirmatory qHTS for small molecule stabilizers of the endoplasmic reticulum resident proteome: Secreted ER Calcium Modulated Protein (SERCaMP) assay (AID 1508628). Note: series mostly up to about 76 µM; nearly all actives have a fitted effect of over 40% in size. In short, it runs like this: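 Reporter secretion upon ER calcium depletion (100 nM thapsigargin, 4 h, 37C) is measured as medium luminescence with coelenterazine, after 16 h compound pretreatment of SH-SY5Y-GLuc-SERCaMP cells; primary at three concentrations up to 38.3 uM, follow-up at 11 (up to 76.6 uM).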

Single-stranded DNA cytosine deaminase (Homo sapiens), sequence (Q9GZX7 whole entry, looked up): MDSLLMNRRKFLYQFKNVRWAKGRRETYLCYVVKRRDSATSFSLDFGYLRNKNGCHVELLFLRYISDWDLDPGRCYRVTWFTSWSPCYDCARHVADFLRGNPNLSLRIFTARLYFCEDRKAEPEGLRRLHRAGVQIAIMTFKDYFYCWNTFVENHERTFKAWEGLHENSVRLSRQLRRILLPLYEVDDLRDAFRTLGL

Take `Clc1ccccc1C(c1ccccc1)(c1ccccc1)n1cccn1`: in [1], the Potency entry was “inactive”. Further, the outcome in assay [2] was inactive.
Take `O=S(=O)(O)C(F)(F)C(F)(F)C(F)(F)C(F)(F)C(F)(F)C(F)(F)C(F)(F)C(F)(F)F`: the result in assay [3], in assay [5] and in assay [2] was inactive. Besides, the Potency in [4] was 1580 nM (active).
For the molecule `CN[C@@H]1C[C@@H](c2ccc(Cl)c(Cl)c2)c2ccccc21`, the molecule was called inactive in [6], in assay [7], in assay [8], in [5] and in assay [9].
Take `COCCOCCO`: the result in assay [3], in assay [10], in assay [5] and in assay [2] was inactive. Also, the Potency entry in assay [4] is “inactive”.
`COc1ccc(C(c2ccc(OC)cc2)C(Cl)(Cl)Cl)cc1`: the outcome in assay [3], in [10] and in assay [2] was inactive. Further, the Potency result in assay [4] is “inactive”.
With `CCCCC(CC)COC(=O)c1ccccc1C(=O)OCC(CC)CCCC` (stereo unspecified), the call in [3], in assay [10], in assay [5] and in assay [2] was inactive. Further, the Potency entry in [4] was “inactive”.
With `CCCCCCCCc1ccc(O)cc1`, the outcome in assay [3], in [5] and in assay [2] was inactive. In addition, the Potency entry in [4] is “inactive”.
Regarding `Nc1ccc([N+](=O)[O-])cc1`, the molecule was classed as inactive in assay [3], in [10], in [5] and in assay [2]. Moreover, in assay [4], the Potency result was “inactive”.
As for `Oc1ccc2c3c1O[C@H]1[C@@H](O)C=C[C@H]4[C@@H](C2)NCC[C@@]341`, the call in assay [3], in [10] and in [5] was inactive. The Potency result in assay [4] and in assay [11] was “inactive” each time.
Take `CC(C)[C@H]1C(=O)N[C@H](CO)Cc2c[nH]c3cccc(c23)N1C`: the Potency result in assay [1] and in [12] was “inactive” each time. The Potency in [13] was 1390 nM (active). In addition, the result in assay [2] was inactive.
As for `COc1nn(CSP(=S)(OC)OC)c(=O)s1`, the molecule was called inactive in assay [3] and in assay [5]. Besides, the Potency entry in [4] was “inactive”.
As to `Nc1ccc(Cl)cc1`, the molecule was classed as inactive in assay [3], in [10], in assay [5] and in [2]. Further, in [4], the Potency entry is “inactive”.
For `CS(=O)(=O)c1ccc(C(=O)C2C(=O)CCCC2=O)c([N+](=O)[O-])c1`, the outcome in assay [3] and in assay [5] was inactive.
Consider `C/C=C(/C)C(=O)O[C@H]1C(C)=C2[C@H]([C@@H]1OC(=O)CCCCCCC)[C@@](C)(OC(C)=O)C[C@H](OC(=O)CCC)[C@@]1(O)[C@H]2OC(=O)[C@@]1(C)O`, for which, in assay [1], the Potency was 16.5 nM (active). For the same molecule, the result in assay [7], in assay [8], in [9] and in [2] was inactive. Also, the Potency entry in [11] and in assay [14] was “inactive” in each case.
For `Nc1c(Cl)c(Cl)c(Cl)c(Cl)c1Cl`, the molecule was called inactive in assay [3], in assay [10], in assay [5] and in assay [2]. In addition, the Potency entry in assay [4], in [11] and in assay [14] was “inactive” throughout.
`c1ccc(CCCN2CCN(CCOC(c3ccccc3)c3ccccc3)CC2)cc1`: the molecule was called inactive in assay [6], in [8], in assay [9] and in assay [2].
For `O=C1C(I)=CC(=C(c2cc(I)c(O)c(I)c2)c2ccccc2C(=O)O)C=C1I`, the result in assay [3] and in assay [5] was inactive.
On to `CC(C)(O)C(=O)Nc1ccc([N+](=O)[O-])c(C(F)(F)F)c1`, for which the Potency entry in assay [1] was “inactive”.
As to `CCCC[N+]1(C)[C@H]2CC(OC(=O)[C@H](CO)c3ccccc3)C[C@H]1[C@H]1O[C@H]12` (stereo partly specified), in [1], the Potency result was “inactive”. For the same molecule, in assay [2], the outcome was inactive.

The record behind these values is PubChem BioAssay (NCATS).
